Values joined by “and” are separate entries in the source; they are usually repeats but may differ in a detail not shown here. Equal values may be shown once. Inconclusive results are not listed. Active and inactive are the calls of the source. Calls come from the whole dose curve; as a rule, active = well fitted curve in the direction sought with a large enough effect in the repeat runs; inconclusive = weak or mixed curves; inactive = no such curve, though single readings can be large; an effect the other way counts as inactive or inconclusive.
Legend:
[1] = qHTS RealTime-Glo MT Cell Viability Assay in HEK293 cells - 16 hour (AID 1224872); note: nearly all actives have a fitted effect of over 50% in size; note: potency is the fitted concentration of half-maximal effect; for activity change, negative = cytotoxicity: top concentration of the series differs between compounds
Method in brief: (§1)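 Viability tracked continuously by luminescence as live cells reduce a prosubstrate for NanoLuc; HEK293 cells preincubated 5 h, compound-treated at 37 C, and read at 0, 8, 16, 24, 32 and 40 h.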

[2] = qHTS RealTime-Glo MT Cell Viability Assay in HepG2 cells - 8 hour (AID 1224873); note: nearly all actives have a fitted effect of over 55% in size; note: potency is the fitted concentration of half-maximal effect
Method in brief: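 HepG2 cells (600/well) mixed with RealTime-Glo MT reagent, settled 5 h at 37 C/5% CO2 before compound addition. Nonlytic NanoLuc luminescence from viable-cell prosubstrate reduction read repeatedly during 40 h treatment at 37 C.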

[3] = qHTS RealTime-Glo MT Cell Viability Assay in HEK293 cells - 40 hour (AID 1224874); details: RealTime-Glo luminescence; max response: stronger effect = lower value; note: nearly all actives have a fitted effect of over 50% in size; note: potency is the fitted concentration of half-maximal effect
Method in brief: (§2)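 Tox21 screen in HEK293 using RealTime-Glo MT chemistry, with cells and reagent co-dispensed. Luminescence proportional to viable cell number was captured at intervals during 40 h compound exposure at 37 C.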

[4] = A CellTox Green Cytotoxicity Assay to monitor cytotoxicity in HEK293 cells - 24 hour (AID 1224875); note: nearly all actives have a fitted effect of over 45% in size; note: potency is the fitted concentration of half-maximal effect; for activity change: series mostly up to about 77 µM
Method in brief: (§3)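 Seeding of HEK293 cells together with cytotoxicity dye preceded a 5 h incubation at 37 C/5% CO2. Test compounds in DMSO were then added and fluorescence monitored across 40 h.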

[5] = A CellTox Green Cytotoxicity Assay to monitor cytotoxicity in HepG2 cells - 16 hour (AID 1224876); note: nearly all actives have a fitted effect of over 45% in size; note: potency is the fitted concentration of half-maximal effect
Method in brief: (§4)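 Nonlytic assay: viable cells exclude the dye, so fluorescence scales with cell death. HepG2 at 600 cells/well, compounds added after 5 h, signal read across 40 h.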

[6] = qHTS RealTime-Glo MT Cell Viability Assay in HepG2 cells - 32 hour (AID 1224877); note: nearly all actives have a fitted effect of over 55% in size; note: potency is the fitted concentration of half-maximal effect
Method in brief: (§5)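 Viability was tracked continuously by NanoLuc luminescence from prosubstrate reduced by living HepG2 cells, at successive time points over 40 h of compound exposure. Cells with reagent were preincubated 5 h at 37 °C before compound addition.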

[7] = A CellTox Green Cytotoxicity Assay to monitor cytotoxicity in HepG2 cells - 40 hour (AID 1224879); note: nearly all actives have a fitted effect of over 40% in size; note: potency is the fitted concentration of half-maximal effect
Method in brief: as §4

[8] = qHTS RealTime-Glo MT Cell Viability Assay in HEK293 cells - 0 hour (AID 1224880); note: top concentration of the series differs between compounds; nearly all actives have a fitted effect of over 45% in size
Method in brief: as §2

[9] = A CellTox Green Cytotoxicity Assay to monitor cytotoxicity in HEK293 cells - 32 hour (AID 1224881); note: nearly all actives have a fitted effect of over 40% in size; note: potency is the fitted concentration of half-maximal effect
Method in brief: as §3

[10] = A CellTox Green Cytotoxicity Assay to monitor cytotoxicity in HepG2 cells - 0 hour (AID 1224882); note: nearly all actives have a fitted effect of over 35% in size
Method in brief: as §4

[11] = A CellTox Green Cytotoxicity Assay to monitor cytotoxicity in HepG2 cells - 32 hour (AID 1224883); note: nearly all actives have a fitted effect of over 50% in size; note: potency is the fitted concentration of half-maximal effect
Method in brief: as §4

[12] = qHTS RealTime-Glo MT Cell Viability Assay in HepG2 cells - 16 hour (AID 1224885); note: nearly all actives have a fitted effect of over 50% in size; note: potency is the fitted concentration of half-maximal effect
Method in brief: as §5

[13] = qHTS RealTime-Glo MT Cell Viability Assay in HEK293 cells - 24 hour (AID 1224886); note: nearly all actives have a fitted effect of over 50% in size; note: potency is the fitted concentration of half-maximal effect; for activity change, negative = cytotoxicity: top concentration of the series differs between compounds
Method in brief: as §1

[14] = qHTS RealTime-Glo MT Cell Viability Assay in HepG2 cells - 0 hour (AID 1224889); note: nearly all actives have a fitted effect of over 50% in size
Method in brief: as §5

[15] = qHTS assay to identify small molecule antagonists of the estrogen receptor alpha (ER-alpha) signaling pathway using the BG1 cell line in the presence of 0.1 nM 17-beta-estradiol - cell viability counter screen (AID 1259241); note: nearly all actives have a fitted effect of over 40% in size; note: potency is the fitted concentration of half-maximal effect
Method in brief: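 VM7Luc4E2 cells (endogenous full-length ER-alpha, 4xERE-luciferase), cultured 5 days in charcoal-stripped serum, exposed to compounds with 0.1 nM 17beta-estradiol (final) for 22 hr at 37C. Viability read in same wells as live-cell protease fluorescence after 30 min.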

[16] = A CellTox Green Cytotoxicity Assay to monitor cytotoxicity in HEK293 cells - 8 hour (AID 1224884); note: nearly all actives have a fitted effect of over 35% in size; note: potency is the fitted concentration of half-maximal effect
Method in brief: as §3

[17] = qHTS RealTime-Glo MT Cell Viability Assay in HEK293 cells - 8 hour (AID 1224887); note: nearly all actives have a fitted effect of over 50% in size; note: potency is the fitted concentration of half-maximal effect; for activity change, negative = cytotoxicity: top concentration of the series differs between compounds
Method in brief: as §2

[18] = A CellTox Green Cytotoxicity Assay to monitor cytotoxicity in HEK293 cells - 16 hour (AID 1224888); note: nearly all actives have a fitted effect of over 35% in size; note: potency is the fitted concentration of half-maximal effect
Method in brief: as §3

[19] = A CellTox Green Cytotoxicity Assay to monitor cytotoxicity in HepG2 cells - 8 hour (AID 1224890); note: nearly all actives have a fitted effect of over 45% in size; note: potency is the fitted concentration of half-maximal effect
Method in brief: as §4

[20] = A CellTox Green Cytotoxicity Assay to monitor cytotoxicity in HepG2 cells - 24 hour (AID 1224878); note: nearly all actives have a fitted effect of over 45% in size; note: potency is the fitted concentration of half-maximal effect
Method in brief: as §4
% is set by controls: 0 for no effect and ±100 for the full control effect.

CN(C)C(=S)[S-].CN(C)C(=S)[S-].[Cu+2]
active: Potency [1] 1890 nM | Potency [2] 6700 nM | Potency [3] 1.19 µM | Potency [4] 2380 nM | Potency [5] 4230 nM | Potency [6] 2670 nM | Potency [7] 2670 nM | Potency [9] 2380 nM | Potency [11] 2990 nM | Potency [12] 3770 nM | Potency [13] 1.34 µM | Potency [15] 1670 nM
inactive: activity change, negative = cytotoxicity [8] -3.44% [at 15.8 µM] | cytotoxicity [10] 0.299% [at 15.8 µM] | activity change, negative = cytotoxicity [14] -22.4% [at 15.8 µM]

C[C@H]1O[C@@H](O[C@H]2[C@@H](O)C[C@H](O[C@H]3[C@@H](O)C[C@H](O[C@H]4CC[C@@]5(C)[C@H](CC[C@@H]6[C@@H]5CC[C@]5(C)[C@@H](C7=CC(=O)OC7)CC[C@]65O)C4)O[C@@H]3C)O[C@@H]2C)C[C@H](O)[C@@H]1O
active: Potency [1] 95.2 nM | Potency [3] 31.1 nM and 95.2 nM | Potency [13] 34.9 nM and 84.9 nM
inactive: Potency [2] | Potency [4] | Potency [5] | Potency [6] | Potency [8] | Potency [9] | Potency [10] | Potency [11] | Potency [16] | Potency [12] | Potency [17] | Potency [18] | Potency [14] | Potency [19] | Potency [15]

CC(=O)c1ccc(-c2ccccc2)cc1
inactive: Potency [1] | Potency [2] | max response [3] -11.1% | Potency [4] | Potency [5] | Potency [6] | Potency [7] | Potency [8] | Potency [9] | Potency [11] | Potency [12] | Potency [13] | Potency [17] | Potency [18] | Potency [19] | Potency [15]

O=[N+]([O-])c1c2ccccc2cc2ccccc12
inactive: Potency [1] | Potency [2] | max response [3] 1.8% | Potency [6] | Potency [8] | Potency [10] | Potency [12] | Potency [13] | Potency [17] | Potency [14] | Potency [19] | Potency [15]
active: Potency [4] 5430 nM | Potency [5] 1080 nM | Potency [7] 60900 nM | Potency [9] 5430 nM | Potency [18] 5430 nM

CCCN(CC)CC1COC2(CCC(C(C)(C)C)CC2)O1 (centres undefined)
inactive: Potency [1] | Potency [2] | max response [3] -8.74% | Potency [4] | Potency [5] | Potency [6] | Potency [7] | Potency [10] | Potency [11] | Potency [16] | Potency [12] | Potency [13] | Potency [17] | Potency [18] | Potency [14] | Potency [19] | Potency [15]

CC(C)OS(C)(=O)=O
inactive: Potency [1] | Potency [2] | max response [3] 0.77% | Potency [4] | Potency [5] | Potency [20] | Potency [7] | Potency [8] | Potency [9] | Potency [10] | Potency [11] | Potency [16] | Potency [12] | Potency [13] | Potency [17] | Potency [14] | Potency [19] | Potency [15]

CCN
inactive: Potency [1] | Potency [2] | max response [3] 19.6% | Potency [4] | Potency [5] | Potency [6] | Potency [7] | Potency [8] | Potency [9] | Potency [10] | Potency [11] | Potency [16] | Potency [12] | Potency [13] | Potency [17] | Potency [18] | Potency [19] | Potency [15]

CCC(C)c1cc(C(C)(C)C)cc(-n2nc3ccccc3n2)c1O (centres undefined)
inactive: Potency [1] | Potency [2] | max response [3] 9.2% | Potency [4] | Potency [5] | Potency [6] | Potency [20] | Potency [8] | Potency [9] | Potency [11] | Potency [16] | Potency [12] | Potency [13] | Potency [17] | Potency [18] | Potency [14] | Potency [19] | Potency [15]

BrC(Br)Br
inactive: Potency [1] | Potency [2] | max response [3] 17.3% | Potency [4] | Potency [5] | Potency [6] | Potency [20] | Potency [8] | Potency [9] | Potency [11] | Potency [16] | Potency [12] | Potency [13] | Potency [17] | Potency [18] | Potency [14] | Potency [19] | Potency [15]

Oc1ccccc1Br
inactive: Potency [1] | Potency [2] | max response [3] 3.02% | Potency [4] | Potency [5] | Potency [6] | Potency [7] | Potency [8] | Potency [9] | Potency [10] | Potency [11] | Potency [16] | Potency [12] | Potency [13] | Potency [17] | Potency [18] | Potency [14] | Potency [15]

CCC[CH2][Sn]([CH2]CCC)([CH2]CCC)[O]C(=O)c1ccccc1
active: Potency [1] 436 nM | Potency [2] 776 nM | Potency [3] 0.389 µM | Potency [4] 1950 nM | Potency [5] 692 nM | Potency [6] 436 nM | Potency [20] 692 nM | Potency [9] 977 nM | Potency [11] 692 nM | Potency [16] 11000 nM | Potency [12] 616 nM | Potency [13] 0.389 µM | Potency [17] 871 nM | Potency [18] 4360 nM | Potency [19] 1100 nM | Potency [15] 21700 nM
inactive: Potency [10] | Potency [14]

N#Cc1ccc(O)cc1
inactive: Potency [1] | Potency [2] | max response [3] -7.33% | Potency [4] | Potency [5] | Potency [6] | Potency [7] | Potency [8] | Potency [9] | Potency [10] | Potency [11] | Potency [16] | Potency [12] | Potency [13] | Potency [17] | Potency [14] | Potency [19] | Potency [15]

From PubChem BioAssay (Tox21)
